These results are taken from PubChem BioAssay (NCI).

About 83,000 compounds went through this panel and 20% of them were active in at least one assay; those are over-represented in the sample as a whole.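 Each cell line was grown in a 96-well plate and treated with one concentration of compound for 48 hours. Values below 10 were considered active.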 Values without a mark were called inactive. Active and inactive are the calls of the source.

Holding throughout (test): NCI-60 one-dose screen, 48 h (100 = growth as untreated, 0 = no growth, -100 = all killed)
Common to all, as to conditions: 10 µM

Assay [1] relates to DU-145 prostate.
Assay [2] concerns K-562 leukemia.
Assay [3] has as its system MALME-3M melanoma.
For assay [4], the system named is MDA-MB-231 breast.
For assay [5], the system named is RXF 393 renal.
Assay [6] concerns SF-268 CNS.
Assay [7] deals with SF-295 CNS.
The subject of assay [8] is SF-539 CNS.
In assay [9] the test system is UACC-257 melanoma.
Assay [10] deals with M14 melanoma.
In assay [11] the test system is HCT-15 colon.
The test system of assay [12] is HT29 colon.
The subject of assay [13] is SNB-75 CNS.
Assay [14] deals with SNB-19 CNS.
Assay [15] concerns U251 CNS.
In assay [16] the test system is SK-MEL-5 melanoma.
Assay [17] has as its system UACC-62 melanoma.
Assay [18] deals with LOX IMVI melanoma.
In assay [19] the test system is SK-MEL-28 melanoma.
Assay [20] has as its system PC-3 prostate.

`O=C(O)CN1C(=O)C=CC1=O`: the growth in assay [1] was 104%; in assay [2], 96.4%; in [3], 97.7%; in assay [4], 107%; in assay [5], 98.9%; in assay [6] it was 94.4%. Further, the growth in assay [7] was 103%; in assay [8], 96.2%; in assay [9], 115%; in [10], 106%; in assay [11] it was 100%; in [12] it was 104%. For the same compound, the growth in [13] was 103%; in [14], 106%; in assay [15], 102%; in assay [16], 101%; in [17] it was 103%; in [18], 102%. Also, the growth in [19] is 123%.

For the compound `Cc1nc2ccc(-n3c(-c4ccc(Cl)cc4)nc4ccccc4c3=O)cc2n1Cc1ccccc1`, the growth in [1] was 95.2%; in assay [2], 85.6%; in assay [3], 89.4%; in [4] it was 88.1%; in [5], 104%; in assay [6] it was 92.4%. Besides, the growth in assay [7] is 90.2%; in assay [8], 96.8%; in assay [9] it was 78.2%; in [10], 95.1%; in assay [11], 77%; in [12] it was 95.6%. Moreover, the growth in assay [13] is 95.9%; in assay [14] it was 108%; in [15], 89.1%; in [20], 58.6%; in assay [16] it was 66.7%; in assay [17] it was 78.4%. The growth in assay [18] is 91.9%; in assay [19] it was 107%.

In the case of `Fc1ccc2[nH]c3c(NCCCN4CCOCC4)ncnc3c2c1`, the growth in [1] is 79.2%; in assay [2], 73.9%; in [3], 61.5%; in assay [4], 55.6%; in assay [5] it was 60.8%; in [6], 61.5%. Besides, the growth is 39% in assay [7]; 65% in assay [8]; 107% in assay [9]; 85.3% in assay [10]; 91.1% in [11]; 66.1% in assay [12]. The growth in assay [13] was -0.656% (active); in [14] it was 91.7%; in assay [15], 41.1%; in [20] it was 83%; in [16] it was 92.2%; in assay [17], 92.3%. The growth in assay [18] was 69.1%; in [19] it was 104%.

With `C=CCNC(=S)NN`, the growth is 92.5% in assay [1]; 52.4% in [2]; 79.7% in [3]; 90.9% in [4]; 105% in assay [5]; 95.8% in assay [6]. Also, the growth in assay [7] was 88.8%; in assay [8], 95.1%; in assay [9], 50.7%; in assay [10], 97.9%; in [11] it was 90.7%; in assay [12], 55.5%. Besides, the growth in assay [13] was 95.3%; in assay [14] it was 94.4%; in assay [15], 77.4%; in assay [16], 99.5%; in assay [17], 99.6%; in assay [18] it was 97.3%. In addition, in assay [19], the growth was 104%.

On to `Cc1nnc2c3nnc(-c4ccc(Cl)cc4)n3c3ccccc3n12`, for which the growth in [1] is 103%; in assay [2], 90%; in [3] it was 88.6%; in assay [4], 100%; in assay [5], 102%; in assay [6], 100%. The growth is 88.2% in [7]; 92.2% in assay [8]; 98.1% in [9]; 96.7% in [10]; 97.4% in assay [11]; 103% in assay [12]. The growth in assay [13] was 89.1%; in assay [14], 106%; in [15] it was 100%; in [16], 99.7%; in assay [17], 97.7%; in assay [18], 97.2%. Besides, the growth in assay [19] is 104%.

Regarding `CCOC(=O)Cn1nnc(-c2ccc(OCc3ccccc3F)cc2)n1`, the growth in assay [1] was 103%; in [2], 53%; in assay [3], 36.9%; in assay [4], 104%; in assay [5], 79.9%; in [6], 82.8%. Besides, the growth is 91.7% in [7]; 92.4% in [8]; 87.5% in [9]; 75.1% in assay [10]; 88.5% in assay [11]; 92.4% in assay [12]. The growth in assay [13] was 57.8%; in assay [14] it was 93.9%; in [15], 99%; in [20], 89%; in [16] it was 91.5%; in [17] it was 81.4%. The growth in assay [18] was 85.2%; in assay [19], 72.9%.

With `CC(C)/C=N/NC(N)=S`, the growth is 95.3% in [1]; 47.3% in assay [2]; 80.3% in assay [3]; 86.2% in assay [4]; 106% in [5]; 99.9% in [6]. Also, the growth in assay [7] is 90.5%; in [8], 102%; in assay [9] it was 40.5%; in assay [10] it was 84.4%; in assay [11] it was 90.6%; in [12] it was 62.2%. The growth in assay [13] was 81.3%; in assay [14] it was 98.3%; in [15], 80.8%; in assay [20] it was 55.1%; in [16], 97.2%; in assay [17] it was 97.3%. The growth in assay [18] was 96%; in assay [19], 99.2%.

Consider `CCc1c(C)[nH]c(=O)c(C(N)=O)c1C#N`, for which the growth was 115% in [1]; 114% in assay [2]; 103% in assay [3]; 102% in assay [4]; 108% in assay [5]; 105% in [6]. The growth in assay [7] is 98.1%; in assay [8], 92.9%; in [9] it was 92.5%; in [10], 97.5%; in assay [11], 95.4%; in [12], 96.6%. Besides, the growth in assay [13] was 99.9%; in assay [14], 90.1%; in [15] it was 99.4%; in assay [20], 99.4%; in assay [16], 103%; in assay [17] it was 88.4%. In addition, the growth in assay [18] is 109%; in [19] it was 114%.
